PubChem BioAssay AID1159580 (chemical genetic matrix, 2015)
In all, about 5,500 compounds went through this assay and about 2,000 (36%) were called active. Roughly 18% stayed inconclusive and do not appear here. Rule as the data show it: active = normalized growth mostly below about 0.91 (no sharp cut-off); inconclusive = no clear call, values can overlap the other calls; inactive = mostly above about 0.92. This is one part of the list.

Test: chemical genetic growth profiling, strain panel (AID 1159580);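 also: tested at 20 µM; growth read once vehicle control cultures reached saturation at 30 °C; 1 = growth at the plate median or of vehicle wells; lower values mean less growth of the strain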
Settings: growth OD

Measured: normalized growth

O=C(O)c1ccc(S(=O)(=O)N(Cl)Cl)cc1
inactive: S. cerevisiae deletion strains, locus YJR066W, strain TOR1, active compounds read low 0.916 | S. cerevisiae deletion strains, locus YKL009W, strain mrt4, active compounds read low 0.99 | S. cerevisiae deletion strains, locus YKL068W, active compounds read low 1 | S. cerevisiae deletion strains, locus YKL085W, strain MDH1 (second series), active compounds read low 1.01 | S. cerevisiae deletion strains, locus YKL085W, strain MDH1, active compounds read low 1.01 | S. cerevisiae deletion strains, locus YKL160W, strain elf1, active compounds read low 1.05 | S. cerevisiae deletion strains, locus YKL190W, strain CNB1, active compounds read low 1 | S. cerevisiae deletion strains, locus YKR001C, strain vps1, active compounds read low 1.02 | S. cerevisiae deletion strains, locus YKR026C, strain gcn3, active compounds read low 0.977 | S. cerevisiae deletion strains, locus YKR091W, strain srl3, active compounds read low 0.989 | S. cerevisiae deletion strains, locus YLL001W, strain dnm1, active compounds read low 1.03 | S. cerevisiae deletion strains, locus YLL026W, active compounds read low 0.976 | S. cerevisiae deletion strains, locus YLL041C, strain sdh2, active compounds read low 0.989 | S. cerevisiae deletion strains, locus YLR027C, strain aat2, active compounds read low 0.985 | S. cerevisiae deletion strains, locus YLR039C, strain RIC1, active compounds read low 0.985 | S. cerevisiae deletion strains, locus YLR058C, strain SHM2, active compounds read low 1.01 | S. cerevisiae deletion strains, locus YLR102C, strain apc9, active compounds read low 1.02 | S. cerevisiae deletion strains, locus YLR113W, strain HOG1, active compounds read low 0.961 | S. cerevisiae deletion strains, locus YLR221C, strain rsa3, active compounds read low 1.02 | S. cerevisiae deletion strains, locus YLR258W, strain gsy2, active compounds read low 0.994 | S. cerevisiae deletion strains, locus YLR262C, strain YPT6 (second series), active compounds read low 1 | S. cerevisiae deletion strains, locus YLR262C, strain YPT6, active compounds read low 0.995 | S. cerevisiae deletion strains, locus YLR268W, strain sec22, active compounds read low 1 | S. cerevisiae deletion strains, locus YLR320W, strain mms22, active compounds read low 1.05 | S. cerevisiae deletion strains, locus YLR330W, strain CHS5, active compounds read low 0.999 | S. cerevisiae deletion strains, locus YLR342W, strain FKS1 (second series), active compounds read low 0.993 | S. cerevisiae deletion strains, locus YLR342W, strain FKS1, active compounds read low 0.983 | S. cerevisiae deletion strains, locus YLR357W, strain rsc2, active compounds read low 1.01 | S. cerevisiae deletion strains, locus YLR370C, strain arc18, active compounds read low 0.974 | S. cerevisiae deletion strains, locus YLR371W, strain rom2, active compounds read low 1.01 | S. cerevisiae deletion strains, locus YLR384C, strain iki3, active compounds read low 0.988 | S. cerevisiae deletion strains, locus YLR418C, strain cdc73, active compounds read low 0.951 | S. cerevisiae deletion strains, locus YML016C, strain PPZ1, active compounds read low 1.01 | S. cerevisiae deletion strains, locus YML032C, strain rad52, active compounds read low 1.02 | S. cerevisiae deletion strains, locus YML120C, strain ndi1, active compounds read low 1.03 | S. cerevisiae deletion strains, locus YML124C, strain tub3, active compounds read low 1.03 | S. cerevisiae deletion strains, locus YMR058W, strain fet3, active compounds read low 0.983 | S. cerevisiae deletion strains, locus YMR078C, strain ctf18, active compounds read low 1.03 | S. cerevisiae deletion strains, locus YMR125W, strain sto1, active compounds read low 1.02 | S. cerevisiae deletion strains, locus YMR129W, active compounds read low 0.984 | S. cerevisiae deletion strains, locus YMR205C, strain PFK2, active compounds read low 1.04 | S. cerevisiae deletion strains, locus YMR223W, strain ubp8, active compounds read low 1.02 | S. cerevisiae deletion strains, locus YMR231W, strain pep5, active compounds read low 0.978 | S. cerevisiae deletion strains, locus YMR307W, strain GAS1, active compounds read low 0.964 | S. cerevisiae deletion strains, locus YNL067W, strain RPL9B, active compounds read low 1 | S. cerevisiae deletion strains, locus YNL071W, strain lat1, active compounds read low 0.998 | S. cerevisiae deletion strains, locus YNL128W, strain TEP1, active compounds read low 1.02 | S. cerevisiae deletion strains, locus YNL183C, strain NPR1, active compounds read low 0.926 | S. cerevisiae deletion strains, locus YNL209W, strain ssb2, active compounds read low 0.983 | S. cerevisiae deletion strains, locus YNL233W, strain BNI4, active compounds read low 0.997 | S. cerevisiae deletion strains, locus YNL248C, strain rpa49, active compounds read low 1.06 | S. cerevisiae deletion strains, locus YNL250W, strain rad50, active compounds read low 1.02 | S. cerevisiae deletion strains, locus YNL271C, strain bni1, active compounds read low 1.03 | S. cerevisiae deletion strains, locus YNL298W, strain CLA4, active compounds read low 1.05 | S. cerevisiae deletion strains, locus YNL307C, strain MCK1, active compounds read low 1.01 | S. cerevisiae deletion strains, locus YNL322C, strain KRE1 (second series), active compounds read low 0.992 | S. cerevisiae deletion strains, locus YNR049C, strain mso1, active compounds read low 0.975 | S. cerevisiae deletion strains, locus YNR052C, strain pop2, active compounds read low 1.01 | S. cerevisiae deletion strains, locus YOL006C, strain TOP1, active compounds read low 1.01 | S. cerevisiae deletion strains, locus YOL012C, strain htz1 2.24 | S. cerevisiae deletion strains, locus YOL147C, strain pex11, active compounds read low 1.02 | S. cerevisiae deletion strains, locus YOR001W, strain rrp6, active compounds read low 0.944 | S. cerevisiae deletion strains, locus YOR061W, strain CKA2, active compounds read low 1.01 | S. cerevisiae deletion strains, locus YOR069W, strain VPS5, active compounds read low 0.998 | S. cerevisiae deletion strains, locus YOR070C, strain gyp1, active compounds read low 0.967 | S. cerevisiae deletion strains, locus YOR080W, strain dia2, active compounds read low 0.969 | S. cerevisiae deletion strains, locus YOR083W, strain WHI5, active compounds read low 1.05 | S. cerevisiae deletion strains, locus YOR106W, strain vam3, active compounds read low 1.06 | S. cerevisiae deletion strains, locus YOR136W, strain idh2, active compounds read low 1.02 | S. cerevisiae deletion strains, locus YOR144C, strain elg1, active compounds read low 1.02 | S. cerevisiae deletion strains, locus YOR184W, strain ser1, active compounds read low 0.992 | S. cerevisiae deletion strains, locus YOR231W, strain MKK1, active compounds read low 0.971 | S. cerevisiae deletion strains, locus YOR265W, strain rbl2, active compounds read low 0.981 | S. cerevisiae deletion strains, locus YOR270C, strain vph1, active compounds read low 1.01 | S. cerevisiae deletion strains, locus YOR290C, strain snf2, active compounds read low 1 | S. cerevisiae deletion strains, locus YOR316C, strain cot1, active compounds read low 1.02 | S. cerevisiae deletion strains, locus YPL051W, strain arl3, active compounds read low 1.02 | S. cerevisiae deletion strains, locus YPL055C, strain LGE1, active compounds read low 0.979 | S. cerevisiae deletion strains, locus YPL078C, strain atp4, active compounds read low 1.05 | S. cerevisiae deletion strains, locus YPL106C, strain sse1, active compounds read low 0.985 | S. cerevisiae deletion strains, locus YPL240C, strain hsp82, active compounds read low 0.989 | S. cerevisiae deletion strains, locus YPL241C, strain CIN2, active compounds read low 1 | S. cerevisiae deletion strains, locus YPL256C, strain CLN2, active compounds read low 0.97 | S. cerevisiae deletion strains, locus YPR119W, strain clb2, active compounds read low 1.02 | S. cerevisiae deletion strains, locus YPR141C, strain kar3, active compounds read low 1.02 | S. cerevisiae deletion strains, locus YPR163C, strain tif3, active compounds read low 1.04 | S. cerevisiae deletion strains, locus YPR167C, strain met16, active compounds read low 1.02 | S. cerevisiae deletion strains, strain wtn01, active compounds read low 1.01 | S. cerevisiae strains, strain wild type, active compounds read low 1
